gsp agonist: activates gsp, the McCune-Albright syndrome mutation; actives 0.13% (n = 340,000); Potency, µM (top dose mostly 76.9 µM), usual class: activators; gsp mutant cells, cAMP HTRF, 30 min; active = well fitted activation curve with a large enough effect; inconclusive = small, poorly fitted or top-dose-only effect, or another doubt; inactive = no such curve, though single readings can be large or run the other way; cell line not stated here;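 also: phosphodiesterase inhibitor Ro 20-1724 added with compounds to block cAMP breakdown; nearly all actives have a fitted effect of over 60% in size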
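Cells stably selected in G418 were plated at 2000/well, grown 16-24 hr, then given compounds in DMSO with the PDE inhibitor […] (300 uM solution added) for 30 min at 37C; cAMP was read by HTRF.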
BRCA1 expr up: activators of BRCA1 expression | MCF7-BRCA1-FFLuc reporter, luminescence, 48 h; response scale: scaled: vehicle 0%, 10 µM genistein 100% | actives 1.1% (n = 380,000) | Potency, µM (doses to about 46.1 µM), most hits filed as activators | AID 624202; also: nearly all actives have a fitted effect of over 80% in size
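48 h compound treatment of MCF7-BRCA1-FFLuc cells (phenol-red free MEM, 37 °C), then 15 min with luciferase substrate and luminescence imaging.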
mIDH1 inhibitor: human IDH1 R132H inhibition | O75874 | IDH1-R132H enzyme, NADPH consumption, diaphorase/resazurin fluorescence | Potency, µM (series often up to 76.6 µM), actives largely listed as inhibitors | actives 0.093% (n = 390,000) | AID 602179; also: nearly all actives have a fitted effect of over 65% in size
Target sequence (O75874 whole entry R132H, stated change not applied): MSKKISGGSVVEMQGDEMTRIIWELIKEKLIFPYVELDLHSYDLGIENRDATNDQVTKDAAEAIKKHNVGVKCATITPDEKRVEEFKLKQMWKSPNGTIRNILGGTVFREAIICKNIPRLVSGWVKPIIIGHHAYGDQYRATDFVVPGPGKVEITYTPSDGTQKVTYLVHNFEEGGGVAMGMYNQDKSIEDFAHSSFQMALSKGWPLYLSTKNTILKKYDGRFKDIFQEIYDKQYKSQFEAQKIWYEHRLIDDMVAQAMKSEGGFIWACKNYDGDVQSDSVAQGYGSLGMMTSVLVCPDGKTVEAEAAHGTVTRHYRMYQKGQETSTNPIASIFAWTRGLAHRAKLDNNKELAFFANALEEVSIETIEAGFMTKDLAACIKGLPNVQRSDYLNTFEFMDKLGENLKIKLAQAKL
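IDH1-R132H (0.5 ug/mL) preincubated 30 min with compound, then NADPH (0.016 mM) and alpha-KG (2 mM) added; 80 min at RT, pH 7.5. Remaining NADPH coupled via diaphorase/resazurin to fluorescence (540/590 nm); concentration-response curves normalized to no-enzyme control.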
IL2 activator: activators of IL-2; IL-2 activation reporter assay, cell-based qHTS; stimulated with anti-CD3/CD4/CD28 beads; in transgenic mouse T cells; activation, % (series mostly up to about 46 µM); actives 0.065% (n = 360,000); AID 652025; in the data active = activation above about 50%; inconclusive = mostly about 30% to 49%
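Screening format: compound pinned onto unstimulated transgenic mouse T cells, 60 min incubation, then anti-CD3/anti-CD4/anti-CD28 bead stimulation for 18 hours at 37 degrees C, followed by EGFP and DsRed detection.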
gsp antag: antagonists of gsp mutant (McCune-Albright syndrome); gsp-mutant cells, cAMP HTRF, 30 min; Potency, µM (titrated, usually from 76.9 µM), most hits filed as inhibitors; actives 0.4% (n = 340,000); AID 624288; calls by dose curve; cell line not stated here;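 also: intracellular cAMP measured with PDE inhibitor Ro 20-1724 present during compound exposure; nearly all actives have a fitted effect of over 65% in size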
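Measurement of cellular cAMP by homogeneous time-resolved fluorescence following a 30 min compound exposure at 37C. The PDE inhibitor […] was present throughout; the assay buffer was DPBS with 0.05% BSA and 0.005% Tween 20.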
Large screens that a line does not name were inactive. Only some compounds are listed: those with a hit (about 1.5% of all), similar ones and a draw of the others. Unless noted, calls follow the shape of the dose curve; as a rule, active = well fitted curve in the direction sought with a large enough effect; inconclusive = small, poorly fitted or top-dose-only effect, or another doubt; inactive = no such curve, though single readings can be large; an effect the other way counts as inactive or inconclusive.

CC(=O)C1(O)Cc2c(O)c3c(c(O)c2C(OC2CC(N)C(O)C(C)O2)C1)C(=O)c1c(O)cccc1C3=O (configuration not stated)	none (no result: gsp agonist, mIDH1 inhibitor, IL2 activator, gsp antag)
CC(=O)c1ccc(N2CCN(c3ccc(C(N)=O)cc3[N+](=O)[O-])CC2)cc1	gsp antag 32µM
COc1ccc(CNC(=O)Nc2cccc(Cl)c2)cc1	BRCA1 expr up 7.1µM
Cn1c(-c2ccc([N+](=O)[O-])cc2)nc2ccccc21	gsp agonist 2.24µM, BRCA1 expr up inconclusive
O=C1CC(c2ccco2)CC2=C1C(c1ccc(O)cc1)n1nc(C(F)(F)F)nc1N2 (configuration not stated)	none (no result: gsp agonist, mIDH1 inhibitor, IL2 activator, gsp antag)
CCOc1ncccc1C(=O)OC(C)C(=O)NC(=O)NC1CCCCC1 (configuration not stated)	gsp agonist 6.31µM
COc1ccc(C(=O)Nc2ccccc2C(=O)O)cc1NC(=O)C(c1ccccc1)c1ccccc1	gsp antag 39.8µM
COc1ccc2c(c1)Cc1c-2cc(Br)c(N)c1Br	none (no result: gsp antag)
CCSc1ccc(-c2ccc(C)cc2)nn1	BRCA1 expr up 2.5µM
CCn1cc(C(=O)NCCc2ccc(Cl)cc2)c(=O)c2cc(S(=O)(=O)N3CCC(C)CC3)ccc21	none (no result: gsp agonist, IL2 activator, gsp antag)
Cc1cc(C(=O)COC(=O)c2ccc3c(c2)OCO3)c(C)n1Cc1cccs1	BRCA1 expr up 5µM
O=C(NCCN1CCN(c2cccc(Cl)c2)CC1)c1ccc(CSc2nc3ccncc3[nH]2)cc1	gsp antag 31.6µM
Clc1ccc(CSc2nnc3ccccn23)c(Cl)c1	BRCA1 expr up 10µM
CC1CCN(C(=O)c2ccc3ccccc3c2)CC1	BRCA1 expr up 2.5µM
COc1ccc(Cc2nc3ccc(C(=O)NC(C)C)cc3o2)cc1	none
O=C(/C=C/c1ccc(Br)cc1)NCc1cccs1	none
CS(=O)(=O)Nc1ccc(C2=NN(C(=O)c3ccccc3)C(c3cccs3)C2)cc1 (configuration not stated)	gsp agonist inconclusive, gsp antag inconclusive
COc1cc(/C=N\n2nnnc2N)ccc1OCc1ccc(F)cc1	none
COc1ccc(CN2C(=O)c3cccnc3C2Nc2ccc(C)cc2)cc1 (configuration not stated)	none
O=C(Nc1ccccc1Br)C(Cc1ccccc1)NS(=O)(=O)c1cccc2nsnc12 (configuration not stated)	none (no result: gsp agonist, BRCA1 expr up, IL2 activator, gsp antag)
CCOc1ccc(-c2nc(C#N)c(NC3CC3)o2)cc1	BRCA1 expr up 10µM
CC(=O)NS(=O)(=O)c1ccc(N=NN2CCCCC2)cc1	none
COc1ccc(CNC(=S)Nc2cccc(Cl)c2)cc1	none
COc1ccc(S(=O)(=O)N2CCC3CC2c2c(-c4ccc(C(F)(F)F)cc4)cccc23)cc1 (configuration not stated)	none (no result: gsp agonist, mIDH1 inhibitor, gsp antag)
O=C(NN=Cc1ccccc1Cl)c1ccccc1	BRCA1 expr up 5.62µM (no result: gsp antag)
Cc1occc1C(=O)Nc1ccc2c(c1)OCO2	BRCA1 expr up 3.16µM
O=c1ccc2cc(S(=O)(=O)NCc3ccc(Cl)cc3)ccc2[nH]1	none (no result: gsp agonist, BRCA1 expr up, IL2 activator, gsp antag)
Cc1cccc2c(N=Nc3ccccc3)c(O)[nH]c12	IL2 activator 257.5
N#CCCCc1cn(-c2nc3ccccc3s2)nn1	BRCA1 expr up 10µM (no result: gsp agonist, mIDH1 inhibitor, gsp antag)
Cc1ccc(S(=O)(=O)c2nnn3c2nc(N2CCOCC2)c2sccc23)cc1C	none (no result: gsp agonist, BRCA1 expr up, IL2 activator, gsp antag)
CCCn1nnc(NC(=O)c2ccccc2Cl)n1	BRCA1 expr up 11.2µM
Nc1nc(SCc2ccccc2)[nH]c(=O)c1-c1ccccc1	BRCA1 expr up 10µM
Cc1ccc(C)c(N2CCN(S(=O)(=O)c3ccc(-c4cc(C(F)(F)F)on4)s3)CC2)c1	none (no result: gsp agonist, BRCA1 expr up, IL2 activator, gsp antag)
CN(Cc1ccccc1)C(=O)COC(=O)c1c[nH]c2ccccc12	BRCA1 expr up 10µM (no result: gsp antag)
O=C(Nc1ccc(C(=O)N2CCCC2)cc1)c1ccccc1F	none
COc1cccc(-c2nc3ccc(C(=O)N4CCCC(O)C4)cc3o2)c1 (configuration not stated)	BRCA1 expr up 3.2µM
COc1ccccc1OCC(=O)Nc1sc2c(c1C(N)=O)CCC2	BRCA1 expr up 5.01µM, gsp antag inconclusive
Cn1c(-c2ccc(C(C)(C)C)cc2)n[nH]c1=S	BRCA1 expr up 20µM
CCCCNC(=S)N(CCCO)Cc1cc2cc3c(cc2[nH]c1=O)OCO3	none (no result: gsp antag)

Screening results as filed in PubChem.
